Experimental data taken from PubChem BioAssay (NCI).
This is part of a sample that, as a whole, favours compounds with a hit. Of some 83,000 tested, about 20% had one in any assay.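 Activity criterion: percent growth below 10, measured after cells in 96-well plates were exposed to a single compound concentration for 48 hours.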 Active and inactive are the calls of the source.

Columns and labels:
Assay in all cases: NCI-60 one-dose screen, 48 h (100 = growth as untreated, 0 = no growth, -100 = all killed)
HCT-15 colon = details: 10 µM unless noted
HT29 colon = details: 10 µM unless noted
SNB-75 CNS = details: 10 µM unless noted
SNB-19 CNS = details: 10 µM unless noted
U251 CNS = details: 10 µM unless noted
PC-3 prostate = details: 10 µM unless noted
SK-MEL-5 melanoma = details: 10 µM unless noted
UACC-62 melanoma = details: 10 µM unless noted
SK-MEL-28 melanoma = details: 10 µM unless noted
SK-MEL-2 melanoma = details: 10 µM unless noted
EKVX NSCLC = details: 10 µM unless noted
SN12C renal = details: 10 µM unless noted
UO-31 renal = details: 10 µM unless noted
ACHN renal = details: 10 µM unless noted
CAKI-1 renal = details: 10 µM unless noted
A498 renal = details: 10 µM unless noted
CCRF-CEM leukemia = details: 10 µM unless noted
TK-10 renal = details: 10 µM unless noted
MOLT-4 leukemia = details: 10 µM unless noted
LOX IMVI melanoma = details: 10 µM

Measured: growth

C=C1CCC2C3(C)COC(c4cccc(F)c4)OC3CCC2(C)C1C/C=C1/C(=O)OCC1O (stereo not drawn)
active: HCT-15 colon -23.6% | HT29 colon -1.9% | U251 CNS -90% | PC-3 prostate -17.5% | SK-MEL-5 melanoma -19.3% | UACC-62 melanoma 2.91% | SK-MEL-28 melanoma -26.2% | SK-MEL-2 melanoma -50.6% | SN12C renal 4.14% | UO-31 renal -63.2% | ACHN renal -89.6%
inactive: SNB-75 CNS 54.1% | SNB-19 CNS 30.1% | EKVX NSCLC 23.1% | CAKI-1 renal 11% | A498 renal 118% | CCRF-CEM leukemia 16%

NS(=O)(=O)c1ccc(N=Nc2c(O)n(CC(=O)Nc3ccccc3Cl)c3ccccc23)cc1
inactive: HCT-15 colon 25.1% | SNB-75 CNS 52.8% | SNB-19 CNS 36.9% | PC-3 prostate 26.1% | UACC-62 melanoma 19.7% | SK-MEL-28 melanoma 21.2% | EKVX NSCLC 38.1% | SN12C renal 27.6% | TK-10 renal 63% | CAKI-1 renal 16.6% | A498 renal 80.2% | CCRF-CEM leukemia 50.5% | MOLT-4 leukemia 26.7%
active: HT29 colon 7.23% | U251 CNS 6.28% | SK-MEL-5 melanoma -1.56% | SK-MEL-2 melanoma 9.55% | UO-31 renal 2.95%

CN(C)CCn1c2ccccc2c2nc3ccc([N+](=O)[O-])cc3nc21
inactive: SNB-75 CNS 47.6% | PC-3 prostate 19.9% | EKVX NSCLC 17.3% | CCRF-CEM leukemia 17.6%
active: HCT-15 colon 4.65% | HT29 colon -15.6% | SNB-19 CNS 4.08% | U251 CNS -8.94% | SK-MEL-5 melanoma -81% | UACC-62 melanoma -25.5% | SK-MEL-28 melanoma 8.67% | SK-MEL-2 melanoma -10.6% | SN12C renal -9.41% | ACHN renal -40.8% | CAKI-1 renal -23.8% | A498 renal -41.7% | MOLT-4 leukemia 8.56%

COc1ccc2[nH]cc(-c3nc(N)nnc3-c3cn(C)c4ncccc34)c2c1
inactive: HCT-15 colon 44.4% | HT29 colon 35.6% | SNB-75 CNS 14.2% | SNB-19 CNS 63.8% | U251 CNS 60.1% | PC-3 prostate 68.4% | SK-MEL-5 melanoma 31.2% | UACC-62 melanoma 37.7% | SK-MEL-28 melanoma 62.3% | SK-MEL-2 melanoma 49.4% | EKVX NSCLC 63.7% | SN12C renal 59.6% | UO-31 renal 43.9% | ACHN renal 67.3% | CAKI-1 renal 38.8% | A498 renal 104% | CCRF-CEM leukemia 67.7% | MOLT-4 leukemia 41.3%

CC(=O)NNc1ccc2nnc(-c3ccccc3)n2n1
inactive: HCT-15 colon 103% | HT29 colon 129% | SNB-75 CNS 90.3% | SNB-19 CNS 97.3% | U251 CNS 101% | PC-3 prostate 107% | UACC-62 melanoma 98.6% | LOX IMVI melanoma 99.3% | SK-MEL-28 melanoma 107% | SK-MEL-2 melanoma 102% | EKVX NSCLC 95.9% | SN12C renal 97.1% | UO-31 renal 88.5% | TK-10 renal 106% | ACHN renal 104% | CAKI-1 renal 90.9% | A498 renal 108% | CCRF-CEM leukemia 108%

COc1cc(OC)cc(-c2cc3ccc(N(C)C)cc3c(=O)[nH]2)c1
inactive: HCT-15 colon 18.9% | HT29 colon 12.4% | SNB-75 CNS 57.3% | SNB-19 CNS 35.5% | PC-3 prostate 35.7% | UACC-62 melanoma 51.8% | LOX IMVI melanoma 23% | SK-MEL-28 melanoma 61.3% | SK-MEL-2 melanoma 33.6% | EKVX NSCLC 47% | SN12C renal 36.7% | UO-31 renal 52.4% | ACHN renal 31.2% | CAKI-1 renal 34.2% | A498 renal 121% | CCRF-CEM leukemia 15.5%
active: U251 CNS 7.67%

NS(=O)(=O)c1ccc(-n2cc(-c3cccc(NC(=O)c4ccc(Cl)c(C(F)(F)F)c4)c3)nn2)cc1
inactive: HCT-15 colon 41.6% | SNB-19 CNS 32.3% | PC-3 prostate 17.7% | UACC-62 melanoma 35% | SK-MEL-2 melanoma 78.3% | EKVX NSCLC 46.5% | SN12C renal 34.3% | UO-31 renal 51% | TK-10 renal 48.7% | ACHN renal 23.2% | CAKI-1 renal 33.2% | A498 renal 91.1% | CCRF-CEM leukemia 28.3%
active: HT29 colon 9.41% | SNB-75 CNS 5.75% | U251 CNS -54.8% | LOX IMVI melanoma -33.3% | SK-MEL-28 melanoma -14.5%

C#CCOc1ccc(/C=N/Nc2nc(-c3cc4cc(OC)ccc4oc3=O)cs2)cc1OC
inactive: HCT-15 colon 60.5% | HT29 colon 29.2% | SNB-75 CNS 102% | SNB-19 CNS 75.3% | U251 CNS 38.5% | PC-3 prostate 20.8% | UACC-62 melanoma 54.4% | LOX IMVI melanoma 22.8% | SK-MEL-28 melanoma 18.9% | SK-MEL-2 melanoma 55.2% | EKVX NSCLC 43.5% | SN12C renal 42.3% | UO-31 renal 87.7% | TK-10 renal 89.5% | ACHN renal 40.2% | CAKI-1 renal 39.2% | A498 renal 78.7% | CCRF-CEM leukemia 66.3% | MOLT-4 leukemia 63.9%

O=C(Cn1c(/C=C/c2cccc([N+](=O)[O-])c2)nc2ccccc2c1=O)Nc1ccccc1
inactive: HCT-15 colon 66.2% | HT29 colon 71.1% | SNB-75 CNS 70.1% | SNB-19 CNS 81.3% | U251 CNS 11.8% | PC-3 prostate 78.4% | UACC-62 melanoma 50.9% | LOX IMVI melanoma 33% | SK-MEL-28 melanoma 85.4% | SK-MEL-2 melanoma 87.7% | EKVX NSCLC 79.6% | SN12C renal 74.5% | UO-31 renal 77.4% | TK-10 renal 109% | ACHN renal 43.9% | CAKI-1 renal 80.2% | A498 renal 94.7% | CCRF-CEM leukemia 91.5%

Cc1occc1C(=O)NN1C(=O)/C(=C/C=C/c2ccc([N+](=O)[O-])o2)SC1=S
inactive: SNB-19 CNS 12.6% | A498 renal 95.3%
active: HCT-15 colon -75.5% | HT29 colon -57.2% | SNB-75 CNS -13.4% | U251 CNS -92.7% | PC-3 prostate 0.198% | UACC-62 melanoma -91.9% | LOX IMVI melanoma -95.9% | SK-MEL-28 melanoma -73.2% | SK-MEL-2 melanoma -71.8% | EKVX NSCLC -52.1% | SN12C renal -88.1% | UO-31 renal -96.3% | TK-10 renal -49.7% | ACHN renal -100% | CAKI-1 renal -59.7% | CCRF-CEM leukemia 0.965% | MOLT-4 leukemia 5.26%

O=C(NNc1nc2cc(F)ccc2n2c(CN3CCCCC3)ccc12)c1cnccn1
active: HCT-15 colon -52.4% | HT29 colon 8.19% | SNB-75 CNS -9.76% | SNB-19 CNS -8.81% | U251 CNS -84.8% | PC-3 prostate -18.3% | UACC-62 melanoma -35.2% | LOX IMVI melanoma -69.7% | SK-MEL-28 melanoma -57.4% | SK-MEL-2 melanoma -67.2% | EKVX NSCLC -78.2% | SN12C renal 1.01% | UO-31 renal -72.2% | TK-10 renal -92.7% | ACHN renal -98.3% | CAKI-1 renal -79.5% | A498 renal -87.9% | CCRF-CEM leukemia -16.2%

NS(=O)(=O)c1ccc(-n2cc(-c3cccc(NC(=O)c4cc(Cl)cc(Cl)c4)c3)nn2)cc1
active: U251 CNS -45.9% | LOX IMVI melanoma 2.52%
inactive: HCT-15 colon 94.7% | HT29 colon 32.1% | SNB-75 CNS 86.2% | SNB-19 CNS 68.6% | PC-3 prostate 69.7% | UACC-62 melanoma 69.6% | SK-MEL-28 melanoma 45.3% | SK-MEL-2 melanoma 96.7% | EKVX NSCLC 88.8% | SN12C renal 88% | UO-31 renal 115% | TK-10 renal 114% | ACHN renal 95.8% | CAKI-1 renal 94.2% | A498 renal 135% | CCRF-CEM leukemia 56.7%

CN1CCN(c2ccc3c(c2)nc(NNC(=O)c2ncccn2)c2cccn23)CC1
inactive: HT29 colon 11.2% | SNB-19 CNS 16.5%
active: HCT-15 colon 1.47% | SNB-75 CNS -46.9% | U251 CNS -38.7% | PC-3 prostate 6.1% | UACC-62 melanoma -35.1% | LOX IMVI melanoma -62.8% | SK-MEL-28 melanoma -27.6% | SK-MEL-2 melanoma -7.45% | EKVX NSCLC -73.2% | SN12C renal 6.25% | UO-31 renal 1.76% | TK-10 renal -87.5% | ACHN renal -83.7% | A498 renal -95% | CCRF-CEM leukemia 7.34%

Cc1cnc(C(=O)NNc2nc3cc(F)ccc3n3c(C(=O)N4CC5CC(C4)N5)ccc23)cn1
inactive: HCT-15 colon 32.4% | HT29 colon 41.5% | SNB-75 CNS 71.6% | SNB-19 CNS 35.2% | U251 CNS 22.9% | PC-3 prostate 47.2% | LOX IMVI melanoma 16% | SK-MEL-28 melanoma 30.3% | SK-MEL-2 melanoma 53% | EKVX NSCLC 23.1% | SN12C renal 32.1% | UO-31 renal 23.3% | ACHN renal 15.6% | CAKI-1 renal 23.1% | A498 renal 88.6% | CCRF-CEM leukemia 17%
active: UACC-62 melanoma 2.81%

COc1ccc(-c2nnc3ccc(N/N=C/c4ccc(C)cc4)nn23)cc1
inactive: HCT-15 colon 50% | HT29 colon 82.6% | SNB-19 CNS 92.6% | U251 CNS 44.9% | PC-3 prostate 72.2% | UACC-62 melanoma 88.9% | LOX IMVI melanoma 23.7% | SK-MEL-28 melanoma 93.6% | SK-MEL-2 melanoma 108% | EKVX NSCLC 68.2% | SN12C renal 76.9% | UO-31 renal 33.5% | TK-10 renal 82.7% | ACHN renal 59% | CAKI-1 renal 54.6% | A498 renal 109% | CCRF-CEM leukemia 91.8%
active: SNB-75 CNS -38.6%

O=C(Nc1ccc(C(F)(F)F)cc1)Nc1ccc2oc(=O)ccc2c1
active: HT29 colon 9.84% | U251 CNS -0.283% | LOX IMVI melanoma -83.8% | SN12C renal 7.6% | UO-31 renal -10.3% | ACHN renal 6.95%
inactive: HCT-15 colon 10.1% | SNB-75 CNS 44.1% | SNB-19 CNS 29.5% | PC-3 prostate 13.6% | UACC-62 melanoma 28% | SK-MEL-28 melanoma 37.6% | SK-MEL-2 melanoma 30% | EKVX NSCLC 12.2% | TK-10 renal 36.1% | CAKI-1 renal 22.9% | A498 renal 27.4% | CCRF-CEM leukemia 16.1%

COc1ccc(-c2nnc3ccc(N/N=C/c4ccc(O)cc4)nn23)cc1
active: LOX IMVI melanoma -54.8%
inactive: HCT-15 colon 26.7% | HT29 colon 87.4% | SNB-75 CNS 53.6% | SNB-19 CNS 67.5% | U251 CNS 67.6% | PC-3 prostate 40.5% | UACC-62 melanoma 58.8% | SK-MEL-28 melanoma 69.1% | SK-MEL-2 melanoma 73.2% | EKVX NSCLC 37.8% | SN12C renal 42.3% | UO-31 renal 30.3% | TK-10 renal 38.9% | ACHN renal 43.5% | CAKI-1 renal 21.5% | A498 renal 91.9% | CCRF-CEM leukemia 14.1%
